# Article PMC7862700, “An all-to-all approach to the identification of sequence-specific readers for epigenetic DNA modifications on cytosine”
# Tests used:
# Experiment in all cases: DAPPL (digital affinity profiling via proximity ligation, sequencing); 10 mM Tris-HCl pH 7.5, 50 mM NaCl, 1 mM DTT, 4% glycerol, room temperature, 30 min; GST-TFs on glutathione beads, 16-mer random dsDNA library, 0.1% formaldehyde crosslink after washing; high values mean tight binding
# [1] = target: T1, FLI1 (Homo sapiens, UniProt Q01543 1-452); details: protein: recombinant; tags: N-terminal GST; dsDNA, one strand shown
# T1 sequence: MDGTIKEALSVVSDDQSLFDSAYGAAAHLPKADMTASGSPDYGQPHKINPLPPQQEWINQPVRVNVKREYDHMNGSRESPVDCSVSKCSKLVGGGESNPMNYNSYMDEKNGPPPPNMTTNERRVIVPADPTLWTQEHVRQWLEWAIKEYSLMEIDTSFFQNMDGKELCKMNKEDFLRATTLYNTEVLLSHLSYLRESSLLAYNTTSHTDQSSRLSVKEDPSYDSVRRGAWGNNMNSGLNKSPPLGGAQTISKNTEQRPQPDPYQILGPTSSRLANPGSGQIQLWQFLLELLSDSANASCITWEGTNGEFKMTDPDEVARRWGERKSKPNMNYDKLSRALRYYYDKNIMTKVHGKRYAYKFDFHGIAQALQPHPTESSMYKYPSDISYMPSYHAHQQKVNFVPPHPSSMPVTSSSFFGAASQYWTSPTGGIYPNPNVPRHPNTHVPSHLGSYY
# Method in brief: (§1)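 GST fusions of human transcription factors were expressed in yeast and captured with glutathione beads. Once given DNA barcodes and pooled alongside a tag-only sample, they were incubated for 30 min at room temperature with 200 nmole of a random double-stranded 16-mer DNA library in Tris/NaCl/DTT/glycerol buffer, then washed, crosslinked (0.1% formaldehyde), proximity-ligated, PCR-amplified and sequenced on an Illumina NextSeq500. The binding signal of each hexamer is its read frequency for a factor divided by its frequency for the tag-only sample.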
# [2] = target: T2, ELK1 (Homo sapiens, UniProt P19419 1-428); details: protein: recombinant; tags: N-terminal GST; dsDNA, one strand shown
# T2 sequence: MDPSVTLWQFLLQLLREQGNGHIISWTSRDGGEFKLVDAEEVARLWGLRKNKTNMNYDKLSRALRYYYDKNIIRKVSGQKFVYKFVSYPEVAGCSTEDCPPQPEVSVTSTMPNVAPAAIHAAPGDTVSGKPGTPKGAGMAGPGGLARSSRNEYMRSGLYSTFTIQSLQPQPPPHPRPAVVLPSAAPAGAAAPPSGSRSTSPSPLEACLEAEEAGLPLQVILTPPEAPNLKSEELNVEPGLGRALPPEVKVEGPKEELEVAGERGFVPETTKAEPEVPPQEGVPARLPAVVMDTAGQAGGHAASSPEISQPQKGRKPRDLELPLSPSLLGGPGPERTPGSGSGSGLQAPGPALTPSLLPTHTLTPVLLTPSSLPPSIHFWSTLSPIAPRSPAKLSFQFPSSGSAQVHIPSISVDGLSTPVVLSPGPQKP
# Method in brief: as §1
# [3] = target: T3, GABPA (Homo sapiens, UniProt Q06546 1-454); details: protein: recombinant; tags: N-terminal GST; dsDNA, one strand shown
# T3 sequence: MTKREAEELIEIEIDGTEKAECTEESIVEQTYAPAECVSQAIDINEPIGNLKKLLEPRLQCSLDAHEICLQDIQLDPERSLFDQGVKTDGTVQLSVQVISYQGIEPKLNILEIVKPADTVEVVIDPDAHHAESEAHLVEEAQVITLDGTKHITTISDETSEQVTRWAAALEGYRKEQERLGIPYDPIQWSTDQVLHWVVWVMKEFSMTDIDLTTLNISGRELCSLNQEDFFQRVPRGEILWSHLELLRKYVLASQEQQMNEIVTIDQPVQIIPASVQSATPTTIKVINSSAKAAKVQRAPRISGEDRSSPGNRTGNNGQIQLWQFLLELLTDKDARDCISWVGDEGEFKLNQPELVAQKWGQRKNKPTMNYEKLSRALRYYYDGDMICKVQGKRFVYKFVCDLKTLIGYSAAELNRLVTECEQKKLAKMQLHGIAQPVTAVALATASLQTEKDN
# Method in brief: as §1
# [4] = target: T4, ERG (Homo sapiens, UniProt P11308 1-479); details: protein: recombinant; tags: N-terminal GST; dsDNA, one strand shown
# T4 sequence: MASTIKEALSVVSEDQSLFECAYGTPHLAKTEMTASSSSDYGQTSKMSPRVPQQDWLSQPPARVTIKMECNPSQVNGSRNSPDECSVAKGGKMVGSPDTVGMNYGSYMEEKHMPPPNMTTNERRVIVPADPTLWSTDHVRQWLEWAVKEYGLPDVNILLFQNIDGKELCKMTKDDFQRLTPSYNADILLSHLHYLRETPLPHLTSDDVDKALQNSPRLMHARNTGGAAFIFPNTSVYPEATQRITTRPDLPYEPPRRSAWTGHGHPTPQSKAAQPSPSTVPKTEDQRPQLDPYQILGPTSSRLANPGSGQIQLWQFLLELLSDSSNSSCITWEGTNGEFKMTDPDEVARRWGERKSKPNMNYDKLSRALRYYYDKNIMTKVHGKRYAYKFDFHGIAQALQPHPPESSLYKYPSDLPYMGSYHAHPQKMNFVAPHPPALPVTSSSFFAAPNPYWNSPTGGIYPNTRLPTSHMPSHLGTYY
# Method in brief: as §1
# [5] = target: ELF1 (Homo sapiens, UniProt P32519 1-619); details: protein: recombinant; tags: N-terminal GST; dsDNA, one strand shown
# Method in brief: as §1
# [6] = target: T5, EHF (Homo sapiens, UniProt Q9NZC4 1-300); details: protein: recombinant; tags: N-terminal GST; dsDNA, one strand shown
# T5 sequence: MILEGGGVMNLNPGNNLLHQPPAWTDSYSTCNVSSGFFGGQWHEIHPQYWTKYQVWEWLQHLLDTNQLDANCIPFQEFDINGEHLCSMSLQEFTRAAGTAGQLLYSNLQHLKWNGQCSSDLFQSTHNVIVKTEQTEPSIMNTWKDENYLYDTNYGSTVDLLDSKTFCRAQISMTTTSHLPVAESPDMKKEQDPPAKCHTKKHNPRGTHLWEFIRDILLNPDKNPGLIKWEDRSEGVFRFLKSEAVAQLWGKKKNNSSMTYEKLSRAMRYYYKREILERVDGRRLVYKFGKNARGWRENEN
# Method in brief: as §1
# [7] = target: SPI1 (Homo sapiens, UniProt P17947 1-270); details: protein: recombinant; tags: N-terminal GST; dsDNA, one strand shown
# Method in brief: as §1
# [8] = target: SPIB (Homo sapiens, UniProt Q01892 1-262); details: protein: recombinant; tags: N-terminal GST; dsDNA, one strand shown
# Method in brief: as §1
# [9] = target: T6, ELK3 (Homo sapiens, UniProt P41970 1-407); details: protein: recombinant; tags: N-terminal GST; dsDNA, one strand shown
# T6 sequence: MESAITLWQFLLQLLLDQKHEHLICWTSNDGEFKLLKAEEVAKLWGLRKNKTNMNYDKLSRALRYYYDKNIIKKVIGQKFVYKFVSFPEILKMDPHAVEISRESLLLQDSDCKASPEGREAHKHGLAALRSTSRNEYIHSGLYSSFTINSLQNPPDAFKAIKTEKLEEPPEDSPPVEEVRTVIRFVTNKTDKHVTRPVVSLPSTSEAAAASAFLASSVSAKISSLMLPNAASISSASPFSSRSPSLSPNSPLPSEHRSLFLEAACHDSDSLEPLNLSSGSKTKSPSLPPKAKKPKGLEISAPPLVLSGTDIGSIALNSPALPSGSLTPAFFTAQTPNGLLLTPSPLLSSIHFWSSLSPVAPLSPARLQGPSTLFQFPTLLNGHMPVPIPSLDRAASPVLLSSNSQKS
# Method in brief: as §1
# [10] = target: T7, FEV (Homo sapiens, UniProt Q99581 1-238); details: protein: recombinant; tags: N-terminal GST; dsDNA, one strand shown
# T7 sequence: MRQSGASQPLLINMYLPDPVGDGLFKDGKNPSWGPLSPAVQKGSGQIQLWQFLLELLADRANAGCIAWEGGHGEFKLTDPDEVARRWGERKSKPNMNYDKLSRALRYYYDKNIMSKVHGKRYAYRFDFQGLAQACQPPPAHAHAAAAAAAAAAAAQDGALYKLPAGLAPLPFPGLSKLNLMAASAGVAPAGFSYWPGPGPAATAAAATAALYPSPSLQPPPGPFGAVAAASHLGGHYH
# Method in brief: as §1
# [11] = target: ETV5 (Homo sapiens, UniProt P41161 1-510); details: protein: recombinant; tags: N-terminal GST; dsDNA, one strand shown
# Method in brief: as §1
# [12] = target: HSF1 (Homo sapiens, UniProt Q00613 1-529); details: protein: recombinant; tags: N-terminal GST; chain copies: 3; dsDNA, one strand shown
# Method in brief: as §1
# [13] = target: T8, SPIC (Homo sapiens, UniProt Q8N5J4 1-248); details: protein: recombinant; tags: N-terminal GST; dsDNA, one strand shown
# T8 sequence: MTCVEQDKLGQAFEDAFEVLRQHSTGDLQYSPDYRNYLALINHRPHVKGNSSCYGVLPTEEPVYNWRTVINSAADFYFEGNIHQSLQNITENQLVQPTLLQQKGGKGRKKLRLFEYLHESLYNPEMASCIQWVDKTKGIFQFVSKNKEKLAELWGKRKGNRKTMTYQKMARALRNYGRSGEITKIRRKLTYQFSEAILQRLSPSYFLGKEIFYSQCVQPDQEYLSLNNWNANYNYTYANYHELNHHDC
# Method in brief: as §1
# [14] = target: ELF4 (Homo sapiens, UniProt Q99607 1-663); details: protein: recombinant; tags: N-terminal GST; dsDNA, one strand shown
# Method in brief: as §1
# [15] = target: T9, ELK4 (Homo sapiens, UniProt P28324-2 1-405); details: protein: recombinant; tags: N-terminal GST; dsDNA, one strand shown
# T9 sequence: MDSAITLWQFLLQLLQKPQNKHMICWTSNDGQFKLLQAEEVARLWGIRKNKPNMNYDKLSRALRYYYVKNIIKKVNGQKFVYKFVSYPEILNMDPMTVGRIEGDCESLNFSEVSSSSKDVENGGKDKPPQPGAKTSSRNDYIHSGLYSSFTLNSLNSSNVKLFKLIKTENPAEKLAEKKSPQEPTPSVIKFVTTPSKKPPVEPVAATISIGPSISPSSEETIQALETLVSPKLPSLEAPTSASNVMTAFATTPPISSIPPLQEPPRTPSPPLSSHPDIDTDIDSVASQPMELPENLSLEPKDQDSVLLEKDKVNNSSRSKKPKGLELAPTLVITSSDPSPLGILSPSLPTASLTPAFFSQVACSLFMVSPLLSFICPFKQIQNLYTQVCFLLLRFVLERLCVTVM
# Method in brief: as §1
# [16] = target: T10, ETV2 (Homo sapiens, UniProt O00321 1-342); details: protein: recombinant; tags: N-terminal GST; dsDNA, one strand shown
# T10 sequence: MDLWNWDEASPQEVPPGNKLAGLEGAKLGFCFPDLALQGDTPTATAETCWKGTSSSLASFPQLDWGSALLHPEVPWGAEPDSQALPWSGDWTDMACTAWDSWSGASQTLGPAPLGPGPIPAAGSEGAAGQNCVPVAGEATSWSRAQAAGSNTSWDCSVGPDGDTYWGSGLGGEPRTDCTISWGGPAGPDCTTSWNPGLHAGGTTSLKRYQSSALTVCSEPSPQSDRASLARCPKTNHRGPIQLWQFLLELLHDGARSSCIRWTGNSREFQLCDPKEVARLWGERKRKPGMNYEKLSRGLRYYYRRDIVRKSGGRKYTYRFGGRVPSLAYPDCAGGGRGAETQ
# Method in brief: as §1
# [17] = target: T11, ELF3 (Homo sapiens, UniProt P78545 1-371); details: protein: recombinant; tags: N-terminal GST; dsDNA, one strand shown
# T11 sequence: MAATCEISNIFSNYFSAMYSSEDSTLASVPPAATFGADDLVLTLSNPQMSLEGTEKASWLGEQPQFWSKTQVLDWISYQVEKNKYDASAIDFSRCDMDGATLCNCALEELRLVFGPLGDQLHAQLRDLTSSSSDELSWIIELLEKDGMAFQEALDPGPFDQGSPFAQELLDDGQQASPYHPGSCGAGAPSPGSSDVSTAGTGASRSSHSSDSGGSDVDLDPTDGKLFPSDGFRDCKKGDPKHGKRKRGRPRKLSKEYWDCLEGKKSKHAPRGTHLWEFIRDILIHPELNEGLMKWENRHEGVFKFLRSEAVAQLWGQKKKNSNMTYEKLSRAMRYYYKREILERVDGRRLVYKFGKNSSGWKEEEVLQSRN
# Method in brief: as §1
# [18] = target: CRX (Homo sapiens, UniProt O43186 1-299); details: protein: recombinant; tags: N-terminal GST; dsDNA, one strand shown
# Method in brief: as §1
# [19] = target: ETV1 (Homo sapiens, UniProt P50549 1-477); details: protein: recombinant; tags: N-terminal GST; dsDNA, one strand shown
# Method in brief: as §1
# Chain of CRX (O43186 whole entry): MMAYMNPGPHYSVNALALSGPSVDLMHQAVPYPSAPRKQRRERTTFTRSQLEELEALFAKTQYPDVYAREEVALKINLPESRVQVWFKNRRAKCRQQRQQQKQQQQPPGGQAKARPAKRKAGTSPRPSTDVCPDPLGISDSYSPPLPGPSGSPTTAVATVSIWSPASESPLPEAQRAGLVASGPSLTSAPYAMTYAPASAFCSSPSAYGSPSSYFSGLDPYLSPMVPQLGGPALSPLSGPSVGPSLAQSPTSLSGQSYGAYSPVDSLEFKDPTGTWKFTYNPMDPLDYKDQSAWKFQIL
# Chain of ETV5 (P41161 whole entry): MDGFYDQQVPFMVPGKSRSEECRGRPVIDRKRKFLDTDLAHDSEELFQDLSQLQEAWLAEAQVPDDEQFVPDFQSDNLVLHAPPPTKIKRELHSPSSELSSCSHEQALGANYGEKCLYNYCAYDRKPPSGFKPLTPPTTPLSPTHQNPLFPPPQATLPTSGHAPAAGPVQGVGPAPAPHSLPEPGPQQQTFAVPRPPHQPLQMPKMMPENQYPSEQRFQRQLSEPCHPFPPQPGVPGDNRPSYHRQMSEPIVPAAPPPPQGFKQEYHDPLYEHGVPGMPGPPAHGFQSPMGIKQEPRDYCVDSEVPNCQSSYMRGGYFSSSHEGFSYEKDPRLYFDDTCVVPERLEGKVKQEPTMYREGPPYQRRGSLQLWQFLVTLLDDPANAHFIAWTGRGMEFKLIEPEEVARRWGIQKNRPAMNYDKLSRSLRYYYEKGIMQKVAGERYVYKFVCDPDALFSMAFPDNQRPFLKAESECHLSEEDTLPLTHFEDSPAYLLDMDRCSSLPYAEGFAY
# Chain of ELF1 (P32519 whole entry): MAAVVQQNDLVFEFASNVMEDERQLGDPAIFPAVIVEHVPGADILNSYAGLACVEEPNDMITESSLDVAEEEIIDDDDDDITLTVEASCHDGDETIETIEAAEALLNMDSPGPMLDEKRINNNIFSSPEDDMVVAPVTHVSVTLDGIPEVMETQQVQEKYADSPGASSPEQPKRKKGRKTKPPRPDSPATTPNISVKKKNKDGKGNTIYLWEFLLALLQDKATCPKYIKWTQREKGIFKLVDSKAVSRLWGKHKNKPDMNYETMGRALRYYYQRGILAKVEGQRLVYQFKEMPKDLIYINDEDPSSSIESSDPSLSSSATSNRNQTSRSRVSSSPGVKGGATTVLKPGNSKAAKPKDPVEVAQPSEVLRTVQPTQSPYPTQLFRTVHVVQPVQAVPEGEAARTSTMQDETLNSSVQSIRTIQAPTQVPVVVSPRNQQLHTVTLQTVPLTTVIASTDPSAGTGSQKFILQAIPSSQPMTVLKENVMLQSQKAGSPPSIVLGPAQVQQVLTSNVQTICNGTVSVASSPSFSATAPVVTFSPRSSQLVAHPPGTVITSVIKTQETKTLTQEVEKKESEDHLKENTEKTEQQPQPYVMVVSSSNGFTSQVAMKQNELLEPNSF
# Chain of HSF1 (Q00613 whole entry): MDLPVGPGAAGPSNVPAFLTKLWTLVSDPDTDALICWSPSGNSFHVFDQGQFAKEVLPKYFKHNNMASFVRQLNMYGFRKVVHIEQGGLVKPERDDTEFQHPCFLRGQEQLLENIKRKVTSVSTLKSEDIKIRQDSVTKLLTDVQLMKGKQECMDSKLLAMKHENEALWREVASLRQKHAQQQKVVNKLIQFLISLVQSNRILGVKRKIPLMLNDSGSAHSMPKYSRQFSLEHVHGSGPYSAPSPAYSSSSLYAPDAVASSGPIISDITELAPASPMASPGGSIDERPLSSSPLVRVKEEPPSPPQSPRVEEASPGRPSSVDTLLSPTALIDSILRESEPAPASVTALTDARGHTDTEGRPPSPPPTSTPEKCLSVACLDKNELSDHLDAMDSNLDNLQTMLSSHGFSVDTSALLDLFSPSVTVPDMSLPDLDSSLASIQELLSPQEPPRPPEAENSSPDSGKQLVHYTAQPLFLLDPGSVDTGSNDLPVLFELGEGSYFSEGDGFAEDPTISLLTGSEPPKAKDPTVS
# Chain of SPIB (Q01892 whole entry): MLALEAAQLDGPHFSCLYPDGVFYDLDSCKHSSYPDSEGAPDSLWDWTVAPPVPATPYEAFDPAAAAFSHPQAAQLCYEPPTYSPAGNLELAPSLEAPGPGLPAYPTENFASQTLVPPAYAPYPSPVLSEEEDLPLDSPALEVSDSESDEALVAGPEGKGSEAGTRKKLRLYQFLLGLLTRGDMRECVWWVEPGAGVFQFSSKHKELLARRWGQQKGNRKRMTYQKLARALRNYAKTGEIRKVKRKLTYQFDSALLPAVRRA
# Chain of ELF4 (Q99607 whole entry): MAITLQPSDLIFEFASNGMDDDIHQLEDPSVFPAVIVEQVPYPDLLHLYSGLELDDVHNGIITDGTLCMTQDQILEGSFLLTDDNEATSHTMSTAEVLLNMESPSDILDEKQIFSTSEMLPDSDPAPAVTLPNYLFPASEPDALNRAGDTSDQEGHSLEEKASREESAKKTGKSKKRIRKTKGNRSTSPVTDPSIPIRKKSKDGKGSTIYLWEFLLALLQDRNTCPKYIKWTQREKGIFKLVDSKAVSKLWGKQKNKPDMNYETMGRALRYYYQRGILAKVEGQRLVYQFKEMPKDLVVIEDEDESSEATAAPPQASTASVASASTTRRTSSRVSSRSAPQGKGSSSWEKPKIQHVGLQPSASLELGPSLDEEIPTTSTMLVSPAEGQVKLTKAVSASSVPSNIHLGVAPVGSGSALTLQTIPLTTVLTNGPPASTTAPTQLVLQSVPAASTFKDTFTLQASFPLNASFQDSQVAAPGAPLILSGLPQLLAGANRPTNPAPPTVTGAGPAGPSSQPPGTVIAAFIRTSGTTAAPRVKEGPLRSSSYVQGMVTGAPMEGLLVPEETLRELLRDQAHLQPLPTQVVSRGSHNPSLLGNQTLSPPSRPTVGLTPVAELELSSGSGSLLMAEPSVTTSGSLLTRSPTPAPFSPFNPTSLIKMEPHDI
# Chain of ETV1 (P50549 whole entry): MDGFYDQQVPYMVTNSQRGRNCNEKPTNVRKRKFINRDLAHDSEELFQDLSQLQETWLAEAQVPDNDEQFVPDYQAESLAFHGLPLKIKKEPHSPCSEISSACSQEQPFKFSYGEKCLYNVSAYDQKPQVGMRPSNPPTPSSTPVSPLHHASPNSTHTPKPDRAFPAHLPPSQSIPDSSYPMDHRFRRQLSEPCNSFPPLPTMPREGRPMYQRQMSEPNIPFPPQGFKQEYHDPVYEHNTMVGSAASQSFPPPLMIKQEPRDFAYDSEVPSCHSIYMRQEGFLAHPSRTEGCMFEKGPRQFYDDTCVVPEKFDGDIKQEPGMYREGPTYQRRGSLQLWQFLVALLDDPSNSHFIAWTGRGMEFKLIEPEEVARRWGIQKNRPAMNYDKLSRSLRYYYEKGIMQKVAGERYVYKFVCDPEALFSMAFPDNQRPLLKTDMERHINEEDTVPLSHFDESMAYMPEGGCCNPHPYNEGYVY
sequence,measurement,setting,value
TTAAAG,binding signal,[1],"1.17 fold enrichment (6-mer frequency, TF over GST control)"
same,binding signal,[2],"1.11 fold enrichment (6-mer frequency, TF over GST control)"
same,binding signal,[3],"1.26 fold enrichment (6-mer frequency, TF over GST control)"
same,binding signal,[4],"1.1 fold enrichment (6-mer frequency, TF over GST control)"
same,binding signal,[5],"1.19 fold enrichment (6-mer frequency, TF over GST control)"
same,binding signal,[6],"1.18 fold enrichment (6-mer frequency, TF over GST control)"
same,binding signal,[7],"1.12 fold enrichment (6-mer frequency, TF over GST control)"
same,binding signal,[8],"1.19 fold enrichment (6-mer frequency, TF over GST control)"
same,binding signal,[9],"1.09 fold enrichment (6-mer frequency, TF over GST control)"
same,binding signal,[10],"1.17 fold enrichment (6-mer frequency, TF over GST control)"
same,binding signal,[11],"1.15 fold enrichment (6-mer frequency, TF over GST control)"
same,binding signal,[12],"1.85 fold enrichment (6-mer frequency, TF over GST control)"
same,binding signal,[13],"1.17 fold enrichment (6-mer frequency, TF over GST control)"
same,binding signal,[14],"1.15 fold enrichment (6-mer frequency, TF over GST control)"
same,binding signal,[15],"1.18 fold enrichment (6-mer frequency, TF over GST control)"
same,binding signal,[16],"1.12 fold enrichment (6-mer frequency, TF over GST control)"
same,binding signal,[17],"1.26 fold enrichment (6-mer frequency, TF over GST control)"
same,binding signal,[18],"2.66 fold enrichment (6-mer frequency, TF over GST control)"
same,binding signal,[19],"1.15 fold enrichment (6-mer frequency, TF over GST control)"
